Results as given in PubChem BioAssay (NCATS).
Records with an inconclusive call do not appear. Active and inactive are the calls of the source. Unless noted, calls come from the whole dose curve; as a rule, active = well fitted inhibition curve with a large enough effect; inconclusive = small, poorly fitted or top-dose-only effect; inactive = flat fitted curve, though single readings scatter.

Columns and labels:
CP250 = assay: qHTS profiling for inhibitors of Plasmodium falciparum proliferation (AID 504749);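 note: 0% = DMSO vehicle and full inhibition = artemisinin control; nearly all actives have a fitted effect of over 60% in size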; details: P. falciparum in erythrocytes, SYBR Green DNA, 72 h; series mostly up to 28.7 µM
Method in brief: (§1)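 Fluorescence of SYBR Green-bound parasite DNA, read at 485/535 nm, served as the growth measure. Infected erythrocytes were cultured with compound 72 h; artemisinin (0.29 uM) and DMSO wells defined the normalization range.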

CP252 = assay: as above; details: P. falciparum in erythrocytes, SYBR Green DNA, 72 h; series mostly up to 28.7 µM
Method in brief: as §1

CP256 = assay: as above; details: P. falciparum in erythrocytes, SYBR Green DNA, 72 h; series mostly up to 28.7 µM
Method in brief: as §1

CP260 = assay: as above; details: P. falciparum in erythrocytes, SYBR Green DNA, 72 h; series mostly up to 28.7 µM
Method in brief: as §1

CP262 = assay: as above; details: P. falciparum in erythrocytes, SYBR Green DNA, 72 h; series mostly up to 28.7 µM
Method in brief: as §1

CP265 = assay: as above; details: P. falciparum in erythrocytes, SYBR Green DNA, 72 h; series mostly up to 28.7 µM
Method in brief: as §1

CP266 = assay: as above; details: P. falciparum in erythrocytes, SYBR Green DNA, 72 h; series mostly up to 28.7 µM
Method in brief: as §1

CP268 = assay: as above; details: P. falciparum in erythrocytes, SYBR Green DNA, 72 h; series mostly up to 28.7 µM
Method in brief: as §1

CP269 = assay: as above; details: P. falciparum in erythrocytes, SYBR Green DNA, 72 h; series mostly up to 28.7 µM
Method in brief: as §1

CP286 = assay: as above; details: P. falciparum in erythrocytes, SYBR Green DNA, 72 h; series mostly up to 28.7 µM
Method in brief: as §1

CP291 = assay: as above; details: P. falciparum in erythrocytes, SYBR Green DNA, 72 h; series mostly up to 28.7 µM
Method in brief: as §1

CP297 = assay: as above; details: P. falciparum in erythrocytes, SYBR Green DNA, 72 h; series mostly up to 28.7 µM
Method in brief: as §1

CP305 = assay: as above; details: P. falciparum in erythrocytes, SYBR Green DNA, 72 h; series mostly up to 28.7 µM
Method in brief: as §1

CP315 = assay: as above; details: P. falciparum in erythrocytes, SYBR Green DNA, 72 h; series mostly up to 28.7 µM
Method in brief: as §1

CP325 = assay: as above; details: P. falciparum in erythrocytes, SYBR Green DNA, 72 h; series mostly up to 28.7 µM
Method in brief: as §1

CP329 = assay: as above; details: P. falciparum in erythrocytes, SYBR Green DNA, 72 h; series mostly up to 28.7 µM
Method in brief: as §1

DIV14 = assay: as above; details: P. falciparum in erythrocytes, SYBR Green DNA, 72 h; series mostly up to 28.7 µM
Method in brief: as §1

DIV30 = assay: as above; details: P. falciparum in erythrocytes, SYBR Green DNA, 72 h; series mostly up to 28.7 µM
Method in brief: as §1

Dd2 = assay: as above; details: P. falciparum in erythrocytes, SYBR Green DNA, 72 h; series mostly up to 28.7 µM
Method in brief: as §1

ECU = assay: as above; details: P. falciparum in erythrocytes, SYBR Green DNA, 72 h; series mostly up to 28.7 µM
Method in brief: as §1

FAB9 = assay: as above; details: P. falciparum in erythrocytes, SYBR Green DNA, 72 h; series mostly up to 28.7 µM
Method in brief: as §1

GB4 = assay: as above; details: P. falciparum in erythrocytes, SYBR Green DNA, 72 h; series mostly up to 28.7 µM
Method in brief: as §1

HB3 = assay: as above; details: P. falciparum in erythrocytes, SYBR Green DNA, 72 h; series mostly up to 28.7 µM
Method in brief: as §1

ICS = assay: as above; details: P. falciparum in erythrocytes, SYBR Green DNA, 72 h; series mostly up to 28.7 µM
Method in brief: as §1

JCK = assay: as above; details: P. falciparum in erythrocytes, SYBR Green DNA, 72 h; series mostly up to 28.7 µM
Method in brief: as §1

N140 = assay: as above; details: P. falciparum in erythrocytes, SYBR Green DNA, 72 h; series mostly up to 28.7 µM
Method in brief: as §1

P93_24 = assay: as above; details: P. falciparum in erythrocytes, SYBR Green DNA, 72 h; series mostly up to 28.7 µM
Method in brief: as §1

P94_40 = assay: as above; details: P. falciparum in erythrocytes, SYBR Green DNA, 72 h; series mostly up to 28.7 µM
Method in brief: as §1

PAD = assay: as above; details: P. falciparum in erythrocytes, SYBR Green DNA, 72 h; series mostly up to 28.7 µM
Method in brief: as §1

PC15 = assay: as above; details: P. falciparum in erythrocytes, SYBR Green DNA, 72 h; series mostly up to 28.7 µM
Method in brief: as §1

PC26 = assay: as above; details: P. falciparum in erythrocytes, SYBR Green DNA, 72 h; series mostly up to 28.7 µM
Method in brief: as §1

PC49 = assay: as above; details: P. falciparum in erythrocytes, SYBR Green DNA, 72 h; series mostly up to 28.7 µM
Method in brief: as §1

SC27B = assay: as above; details: P. falciparum in erythrocytes, SYBR Green DNA, 72 h; series mostly up to 28.7 µM
Method in brief: as §1

TAB109 = assay: as above; details: P. falciparum in erythrocytes, SYBR Green DNA, 72 h; series mostly up to 28.7 µM
Method in brief: as §1

TAB113 = assay: as above; details: P. falciparum in erythrocytes, SYBR Green DNA, 72 h; series mostly up to 28.7 µM
Method in brief: as §1

TAB165 = assay: as above; details: P. falciparum in erythrocytes, SYBR Green DNA, 72 h; series mostly up to 28.7 µM
Method in brief: as §1

W2 = assay: as above; details: P. falciparum in erythrocytes, SYBR Green DNA, 72 h; series mostly up to 28.7 µM
Method in brief: as §1

[1] = biological target: Nuclear receptor subfamily 1 group I member 2 (Rattus norvegicus) (UniProt Q9R1A7); assay: qHTS assay for small molecule activators of the rat pregnane X receptor (rPXR) signaling pathway (AID 651751; call rule not given here; note: 0% is about no effect); details: rPXR reporter cells, luciferase (One-Glo), 24 h
Chain of Nuclear receptor subfamily 1 group I member 2 (Rattus norvegicus) (Q9R1A7 whole entry, looked up): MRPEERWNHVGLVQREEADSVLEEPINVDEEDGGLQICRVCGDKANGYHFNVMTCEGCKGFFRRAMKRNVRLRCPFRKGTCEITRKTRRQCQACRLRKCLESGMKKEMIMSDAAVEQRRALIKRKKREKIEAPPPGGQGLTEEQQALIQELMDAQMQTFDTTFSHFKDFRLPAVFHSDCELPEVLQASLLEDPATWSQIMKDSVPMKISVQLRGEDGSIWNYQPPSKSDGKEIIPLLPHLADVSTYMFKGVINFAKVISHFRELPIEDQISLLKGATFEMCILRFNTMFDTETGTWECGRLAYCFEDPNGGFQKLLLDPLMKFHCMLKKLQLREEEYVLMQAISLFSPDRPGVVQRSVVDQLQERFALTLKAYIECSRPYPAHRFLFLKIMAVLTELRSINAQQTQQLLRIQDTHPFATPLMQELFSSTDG

[2] = qHTS assay for small molecule activators of the human pregnane X receptor (PXR) signaling pathway (AID 720659; call rule not given here; note: 0% is about no effect)

C[C@@H]1[C@H](O)[C@@H](C)/C=C/C=C/C=C/C=C/C=C/C=C/C=C/[C@H](O[C@@H]2O[C@H](C)[C@@H](O)[C@H](N)[C@@H]2O)C[C@@H]2O[C@](O)(C[C@@H](O)C[C@@H](O)[C@H](O)CC[C@@H](O)C[C@@H](O)CC(=O)O[C@H]1C)C[C@H](O)[C@H]2C(=O)O
inactive: Potency (CP250) | Potency (CP252) | Potency (CP256) | Potency (CP260) | Potency (CP262) | Potency (CP265) | Potency (CP266) | Potency (CP268) | Potency (CP269) | Potency (CP286) | Potency (CP291) | Potency (CP297) | Potency (CP305) | Potency (CP315) | Potency (CP325) | Potency (CP329) | Potency (DIV14) | Potency (DIV30) | Potency (Dd2) | Potency (ECU) | Potency (FAB9) | Potency (GB4) | Potency (HB3) | Potency (ICS) | Potency (JCK) | Potency (N140) | Potency (P93_24) | Potency (P94_40) | Potency (PAD) | Potency (PC15) | Potency (PC26) | Potency (PC49) | Potency (SC27B) | Potency (TAB109) | Potency (TAB113) | Potency (TAB165) | Potency (W2) | max response [1] -0.988% | outcome [2]
